Rows were chosen to be rich in hits. Some 3.4% of all compounds tested hit in one or more screens of this group.
TEAD-YAP inh: TEAD-YAP interaction inhibition; HEK-TIYL cells, TEAD-Gal4/YAP UAS-luciferase luminescence; inhibition, % at 9.12 µM; actives 1.4% (n = 640,000); AID 1259422; in the data active = inhibition above about 32%;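 note: 0% = median of test compound wells and 100% = reference inhibitor wells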
MITF primary: inhibitors of human MITF. actives 0.91% (n = 650,000). O75030. AlphaScreen MITF homodimerization, bead proximity signal. inhibition, % at 2.6 µM; in the data active = inhibition above about 50%;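 note: 0% = vehicle wells with protein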
FBW7 act: activators of human E3 ligase FBW7; Q969H0; AlphaScreen FBW7–phospho-cyclin E peptide binding, activator screen; normalized activity (activation), % at 26.1 µM; actives 0.13% (n = 650,000); in the data active = normalized activity above about 1.9%;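 note: purified mutant Fbw7 with reduced substrate affinity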
GPR151 ag: activates the human receptor GPR151; actives 1% (n = 650,000); AID 1508602; PathHunter beta-arrestin GPR151 cells, luminescence; Q8TDV0; activation, % at 11.2 µM; in the data active = activation above about 4.9%;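 note: 0% = median of compound wells and 100% = cells with positive control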
Target sequence (Q8TDV0 whole entry, looked up): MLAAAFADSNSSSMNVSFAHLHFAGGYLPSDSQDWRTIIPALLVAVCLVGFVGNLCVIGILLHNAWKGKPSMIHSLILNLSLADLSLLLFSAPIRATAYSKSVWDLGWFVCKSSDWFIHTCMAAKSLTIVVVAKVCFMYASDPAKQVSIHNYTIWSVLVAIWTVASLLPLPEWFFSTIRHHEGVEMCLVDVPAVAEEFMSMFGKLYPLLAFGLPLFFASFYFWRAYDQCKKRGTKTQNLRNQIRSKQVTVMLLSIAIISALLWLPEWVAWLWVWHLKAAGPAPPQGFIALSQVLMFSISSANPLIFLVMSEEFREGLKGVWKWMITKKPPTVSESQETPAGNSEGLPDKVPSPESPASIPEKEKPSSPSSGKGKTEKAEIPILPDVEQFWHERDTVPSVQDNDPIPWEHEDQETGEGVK
MITF confirm: confirmation of human MITF inhibitors; inhibition, % at 2.6 µM; actives 16% (n = 4,700); shares compounds with MITF primary; AID 1259372; AlphaScreen MITF homodimerization, biotin/His-MITF beads;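 active = inhibition above a cutoff derived from the DMSO control wells, cut at about 28% in these data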;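 note: 0% = MITF dimer wells with DMSO only; inhibitors lower the bead chemiluminescence by keeping MITF from dimerizing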
AS interf DR: AlphaScreen optical interference, dose response counter-screen; shares compounds with MITF primary; AlphaScreen optical interference counterscreen, cell-free; IC50, µM; actives 6% (n = 480); AID 1259373; call rule not given here
AlphaScreen intf2: counter-screen: compounds optically interfering with AlphaScreen. shares compounds with MITF primary. inhibition, % at 2.6 µM. AID 1259376. LysRS AlphaScreen counterscreen, signal interference, triplicate. actives 7.6% (n = 4,700);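 active = inhibition above a cutoff derived from the DMSO control wells, cut at about 30% in these data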
An asterisk follows results filed as active; · = no result shown.

SMILES | TEAD-YAP inh | MITF primary | FBW7 act | GPR151 ag | MITF confirm | AlphaScreen intf2 | others
O=C(O)c1cc(S(=O)(=O)Nc2ccc(-n3cnnn3)cc2)ccc1O | -1.3 | 53.2* | -0.1 | -0.4 | 40.7* | 13.7 | AS interf DR=>7.18
Cc1cc(N2CCCCC2)nc2ccc(NC(=O)c3cccnc3)cc12 | -5.8 | 52.8* | 0.6 | 0.2 | -7.3 | -0.2
Cn1c(=O)c2c(nc3n(CCc4ccccc4)c(-c4ccccc4)cn23)n(C)c1=O | 7.6 | -16.6 | -0.3 | 1.4 | · | ·
O=C1NC(=O)C(=Cc2ccccc2I)C(=O)N1 | -11.2 | 55.1* | 0.1 | -0.5 | 1.9 | 10.4
OC1CCN(c2ccnc3c(-c4ccccc4Oc4ccccc4)cnn23)CC1 | -19.1 | 1.8 | 0.0 | -0.2 | · | ·
Cc1cc(OCC(=O)N2CCc3ccccc32)ccc1[N+](=O)[O-] | -9.2 | 16.3 | 0.6 | 2.1 | · | ·
O=[N+]([O-])c1ccccc1CN1CCN(Cc2ccco2)CC1 | -6.7 | 53.6* | 0.1 | -0.5 | 6.6 | 14.8
CNc1ccc(S(=O)(=O)N(C)CCOc2ccccc2F)cc1[N+](=O)[O-] | -1.6 | 21.1 | -0.1 | 2.0 | · | ·
CC(C)c1ccccc1OCC(O)CNC1CCN(Cc2ccccc2)C1 (stereo not given) | 3.0 | 69.4* | -0.1 | -0.6 | -29.1 | 7.0
COc1ccc(C(=O)OCc2cccc([N+](=O)[O-])c2)cc1 | 1.7 | -2.7 | -0.4 | 4.2 | · | ·
COc1ccc(C(=O)N2CCN(Cc3ccccc3[N+](=O)[O-])CC2)cc1 | 7.5 | 53.9* | 0.3 | -1.4 | -2.5 | -7.1
N=c1oc2c(Br)cc(Br)cc2cc1C(=O)Nc1nccs1 | -6.0 | 12.5 | 0.9 | -0.2 | · | ·
CC(C)C[C@H]1NC(=O)[C@@H]2C[C@H](NC(=O)OCc3ccccc3)CN2C1=O | 13.3 | 14.6 | 0.8 | -1.5 | · | ·
COc1ccc(C2=N/C(=C/c3ccc(C(C)C)cc3)C(=O)O2)cc1Br | -4.7 | -9.8 | 0.1 | 0.2 | · | ·
Cc1cc(Cl)ccc1N(CC(=O)NCC1CCCO1)S(=O)(=O)c1ccccc1 (stereo not given) | 14.4 | 72.6* | 0.6 | -1.5 | 4.2 | 9.2
CC(=O)c1ccc(N=Nc2c(C)[nH][nH]c2=O)cc1 | -21.3 | 0.3 | -0.1 | -5.6 | · | ·
CCOC(=O)N1CCN(C(=O)C2CCN(Cc3cccc4ccccc34)CC2)CC1 | -4.2 | 50.8* | 0.1 | -0.5 | 11.2 | 17.9
CCCn1c(-c2ccc(OC)cc2)nc2c(c(=O)c3ccccc3n2C)c1=O | -10.9 | 90.0* | -0.1 | -0.4 | -7.5 | -4.2
CC(NCC(O)CO)c1ccc(-n2ccnc2)cc1 (stereo not given) | -2.5 | 81.3* | -0.3 | 0.4 | 11.2 | 10.5
O=C(NC1CC1)c1ccc(-c2nc(NCc3ccccc3)c3ncn(-c4ccccc4)c3n2)cc1 | 2.2 | -7.3 | 0.0 | 2.5 | · | ·
CC(=O)Nc1ccc(CNC2CCN(Cc3ccccc3)CC2)cc1 | 11.2 | 79.3* | 0.2 | -0.8 | 1.6 | 2.5
NC(=O)c1ccc(NC(=O)COC(=O)c2cc(-c3ccccc3)nc3ccccc23)cc1 | 10.2 | -2.3 | -0.2 | 0.0 | · | ·
Cc1ccc(/C=N/N=C(/c2cccc([N+](=O)[O-])c2)C23CN4CN(CN(C4)C2)C3)o1 | -9.8 | 0.1 | 0.1 | 0.3 | · | ·
Oc1c(Br)cc(CN2CCCCC2)c2cccnc12 | 65.8* | 92.5* | -1.0 | -0.5 | 112.0* | 100.6*
NS(=O)(=O)c1ccc(CNc2ccc3ncc(-c4cccc(C(=O)O)c4)n3n2)cc1 | 0.0 | 69.2* | 0.3 | 0.7 | 8.7 | 11.3
SMILES | TEAD-YAP inh | MITF primary | FBW7 act | GPR151 ag | MITF confirm | AlphaScreen intf2 | others
Cc1cccc(CN2CCN(S(=O)(=O)c3ccccc3[N+](=O)[O-])CC2)c1 | 5.1 | 59.1* | 0.0 | -0.2 | 45.5* | 9.6 | AS interf DR=>5.08
Cc1onc(C(=O)Nc2cccc(O)c2)c1[N+](=O)[O-] | 0.0 | -3.3 | 0.1 | -3.4 | · | ·
O=C(/C=C/c1ccco1)NC(=S)NNC(=O)c1ccccc1O | 58.2* | 61.0* | -0.8 | -0.7 | 66.5* | -18.1 | AS interf DR=>6.48
COc1ccc(CN2CCc3cc(OC)c(OC)cc3C2)cc1 | 0.3 | 17.9 | 0.8 | -1.0 | · | ·
COc1cc(CN2CCN(Cc3cccc(OC)c3OC)CC2)c([N+](=O)[O-])cc1OC | -8.6 | 51.9* | 0.0 | 0.3 | 4.2 | 2.9
C=CCn1c(SCC(=O)OCC)nc2cc(C(=O)N3CCOCC3)ccc2c1=O | -7.7 | 26.4 | 0.1 | -0.6 | · | ·
Ic1ccc(OCCCNC2CCCC2)cc1 | 12.7 | 8.8 | -0.2 | 1.0 | · | ·

Bioassay records as filed in PubChem BioAssay.
